# Results reported in PubChem BioAssay (NCATS).
# Where “and” joins values, the source holds several entries; their conditions need not be identical. Equal values may be shown once. Inconclusive results are not listed. A call without a number means that no potency is given here. The source holds several records for some structures; these can differ, active in one and inactive in another. Calls of active or inactive are those of the source. Calls come from the whole dose curve; as a rule, active = well fitted curve in the direction sought with a large enough effect; inconclusive = small, poorly fitted or top-dose-only effect, or another doubt; inactive = no such curve, though single readings can be large; an effect the other way counts as inactive or inconclusive.
# Columns and labels:
# [1] = Viability qHTS for spleen associated tyrosine kinase inhibitor (SYKi) drug resistant MV4-11 cells (AID 1963824); conditions: SYKi-resistant MV4-11 viability, CellTiter-Glo, 72 h; series mostly up to 45 µM; note: nearly all actives have a fitted effect of over 35% in size; note: potency is the fitted concentration of half-maximal effect
# Outline: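 CellTiter-Glo luminescence, read 10 min after reagent addition, reports viability after a 72 hr compound exposure. Cells are an MV4-11 line made resistant to SYK inhibition, seeded at 500 per well onto compound-containing plates.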
# [2] = Cellular viability qHTS for adrenocortical cancer (ACC) cell line SW-13 (AID 1963989); conditions: SW-13 ACC cells viability, CellTiter-Glo, 48 h; activity (max response): stronger effect = lower value; note: nearly all actives have a fitted effect of over 65% in size; note: potency is the fitted concentration of half-maximal effect;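 for activity (max response): cells grown in serum-free medium with ITS supplement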
# Outline: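 Compound titrations (up to 46 uM final, in DMSO) were applied to SW-13 cells for 48 h at 37C/5% CO2. Reading used CellTiter-Glo after 20 min at room temperature; fitted curves yielded IC50 and efficacy.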
# [3] = Cellular viability qHTS for adrenocortical cancer (ACC) cell line NCI-H295R (AID 1963990); conditions: CellTiter-Glo ATP luminescence, 48 h; series mostly up to 46.1 µM; note: nearly all actives have a fitted effect of over 60% in size; note: potency is the fitted concentration of half-maximal effect
# Outline: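 Readout: CellTiter-Glo luminescence, 20 min RT. Exposure: 48 h, 37C/5% CO2. Cells: NCI-H295R, ITS-DMEM serum-free. Range: up to 46 uM. Analysis: 4PL fit, IC50 plus efficacy.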
# [4] = Quantitative highthroughput screen to assess conditional lethalithy of P12 Ichikawa cells grown in Human Plasma-Like Medium with dialyzed fetal bovine serum (HPLM+ds) (AID 1963879); conditions: ATP luminescence, 48 h; Potency: viability; series mostly up to 45.8 µM; note: nearly all actives have a fitted effect of over 35% in size; note: potency is the fitted concentration of half-maximal effect
# Outline: (§1)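 Each medium arm—HPLM with 10% dialyzed FBS, or RPMI1640 with 5 mM glucose and 10% untreated or dialyzed FBS—was screened against an 11-point, 3-fold compound titration for 48 h at 37 °C, with CellTiter-Glo luminescence as endpoint.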
# [5] = Quantitative highthroughput screen to assess conditional lethalithy of P12 Ichikawa cells grown in RPMI1640 with dialyzed fetal bovine serum (RPMI+ds) (AID 1963880); conditions: ATP luminescence, 48 h; Potency: P12-Ichikawa viability; series mostly up to 45.8 µM; note: nearly all actives have a fitted effect of over 35% in size
# Outline: as §1
# [6] = Quantitative highthroughput screen to assess conditional lethalithy of SEM cells grown in RPMI1640 with dialyzed fetal bovine serum (RPMI+ds) (AID 1963884); conditions: SEM B-ALL cells, RPMI+dialyzed FBS, CellTiter-Glo viability, 48 h; series mostly up to 45.8 µM; note: nearly all actives have a fitted effect of over 35% in size
# Outline: as §1
# [7] = Quantitative highthroughput screen to assess conditional lethalithy of P12 Ichikawa cells grown in RPMI1640 with untreated serum (RPMI+s) (AID 1963881); conditions: ATP luminescence, 48 h; Potency: viability; series mostly up to 45.8 µM; note: nearly all actives have a fitted effect of over 35% in size
# Outline: as §1
# [8] = Quantitative highthroughput screen to assess conditional lethalithy of NOMO1 cells grown in RPMI1640 with dialyzed fetal bovine serum (RPMI+ds) (AID 1963877); conditions: NOMO1 in RPMI+dialyzed FBS viability, ATP luminescence, 48 h; series mostly up to 45.8 µM; note: nearly all actives have a fitted effect of over 30% in size
# Outline: as §1
# [9] = Quantitative highthroughput screen to assess conditional lethalithy of SEM cells grown in Human Plasma-Like Medium with dialyzed fetal bovine serum (HPLM+ds) (AID 1963882); conditions: SEM B-ALL cells in HPLM+ds, CellTiter-Glo viability, 48 h; series mostly up to 45.8 µM; note: nearly all actives have a fitted effect of over 35% in size
# Outline: as §1
# [10] = Quantitative highthroughput screen to assess conditional lethalithy of SEM cells grown in RPMI1640 with unreated serum (RPMI+s) (AID 1963883); conditions: SEM B-ALL cells, CellTiter-Glo viability, 48 h; series mostly up to 45.8 µM; note: nearly all actives have a fitted effect of over 35% in size; note: potency is the fitted concentration of half-maximal effect
# Outline: as §1
# [11] = Quantitative highthroughput screen to assess conditional lethalithy of NOMO1 cells grown in Human Plasma-Like Medium with dialyzed fetal bovine serum (HPLM+ds) (AID 1963878); conditions: NOMO1 AML cells in HPLM+ds, CellTiter-Glo viability, 48 h; series mostly up to 45.8 µM; note: nearly all actives have a fitted effect of over 35% in size; note: potency is the fitted concentration of half-maximal effect
# Outline: as §1
smiles,measurement,setting,value
CCCCCCC(=O)CCCCCC/C=C/C[C@@H](O)[C@H](O)[C@@](N)(CO)C(=O)O,Potency,[1],inactive
same,activity (max response),[2],-4.81% (inactive)
same,Potency,[3],inactive
CCC1(c2ccccc2)C(=O)N(COC)C(=O)N(COC)C1=O,Potency,[1],inactive
same,activity (max response),[2],-1.61% (inactive)
NCC(O)c1ccc(O)cc1 (stereo not given),Potency,[1],inactive
same,activity (max response),[2],9.24% (inactive)
same,Potency,[3],inactive
CCCOC(=O)c1cncn1C(C)c1ccccc1 (stereo not given),Potency,[1],inactive
same,activity (max response),[2],12% (inactive)
c1ccc2nc(N3CCNCC3)ccc2c1,Potency,[1],inactive
same,activity (max response),[2],-8.05% (inactive)
CN(C)[C@@H]1C(=O)C(C(N)=O)=C(O)[C@@]2(O)C(=O)C3=C(O)c4c(O)cccc4[C@@](C)(O)[C@H]3C[C@@H]12,Potency,[1],16.6 µM (active)
same,Potency,[4],inactive
same,Potency,[5],inactive
same,Potency,[6],inactive
same,activity (max response),[2],15% (inactive) and 6.24% (inactive)
same,Potency,[3],inactive
CO/C1=C/C(C)=C\[C@@H](C)[C@@H](O)[C@@H](C)C/C(C)=C\C=C/[C@H](OC)[C@@H]([C@@H](C)[C@@H](O)[C@H](C)[C@@]2(O)C[C@@H](O)[C@H](C)[C@@H](C(C)C)O2)OC1=O,Potency,[1],0.0221 µM (active)
same,Potency,[2],0.245 µM (active)
same,Potency,[3],0.0435 µM (active)
Cc1cc(SCc2sc(-c3ccc(C(F)(F)F)c(F)c3)nc2C)ccc1OCC(=O)O,Potency,[1],18.6 µM (active)
same,Potency,[4],inactive
same,Potency,[5],inactive
same,Potency,[7],inactive
same,Potency,[6],inactive
same,activity (max response),[2],-20.9% (inactive)
same,Potency,[3],inactive
Cc1cc(O)ccc1Cl,Potency,[1],inactive
same,activity (max response),[2],10.8% (inactive)
same,Potency,[3],inactive
O=C(O)Cc1ccccc1,Potency,[1],inactive
same,activity (max response),[2],-6.54% (inactive)
same,Potency,[3],inactive
CCCCCC[C@H]1C(=O)O[C@H](C)[C@H](NC(=O)c2cccc(NC=O)c2O)C(=O)O[C@@H](C)[C@@H]1OC(=O)CC(C)C,Potency,[1],0.105 µM (active)
same,Potency,[8],inactive
same,Potency,[4],1.66 µM (active)
same,Potency,[9],inactive
O=S(=O)(CC1CS1)c1ccc(Oc2ccccc2)cc1 (stereo not given),Potency,[1],10.5 µM (active)
same,Potency,[10],20.9 µM (active)
same,activity (max response),[2],-6.36% (inactive)
C[C@@H]1O[C@@H](O[C@@H]2C=C3CC[C@@H]4[C@H](CC[C@]5(C)[C@@H](c6ccc(=O)oc6)CC[C@]45O)[C@@]3(C)CC2)[C@H](O)[C@H](O)[C@H]1O,Potency,[1],0.0075 µM (active)
same,Potency,[2],11.2 nM (active) and 7.3 nM (active)
Cc1ncc(OC[C@@]2(c3cccc(F)c3)C[C@H]2C(=O)Nc2ccc(F)cn2)c(C)n1,Potency,[1],inactive
same,Potency,[8],inactive
same,Potency,[9],inactive
same,Potency,[6],inactive
same,activity (max response),[2],7.8% (inactive)
same,Potency,[3],inactive
C=C(C)[C@@H]1CCC(C)=C[C@H]1c1c(O)cc(CCCCC)cc1O,Potency,[1],16.6 µM (active)
same,Potency,[2],31.6 µM (active)
CCNC(=O)CC1N=C(c2ccc(Cl)cc2)c2cc(OC)ccc2-n2c(C)nnc21 (stereo not given),Potency,[1],8.33 µM (active) and inactive and 517 nM (active)
same,Potency,[8],inactive
same,activity (max response),[2],-19.5% (inactive)
same,Potency,[3],inactive
CC(C)(C)C(O)C(Oc1ccc(Cl)cc1)n1cncn1 (stereo not given),Potency,[1],21.7 µM (active)
same,activity (max response),[2],-16.3% (inactive)
Cc1nnc2n1-c1sc(CCC(=O)N3CCOCC3)cc1C(c1ccccc1Cl)=NC2,Potency,[1],inactive
same,activity (max response),[2],5.36% (inactive)
N#Cc1nn(-c2c(Cl)cc(C(F)(F)F)cc2Cl)c(N)c1S(=O)C(F)(F)F (stereo not given),Potency,[1],10.6 µM (active)
same,Potency,[2],5.8 µM (active)
CCOC(=O)Nc1ccc(NCc2ccc(F)cc2)cc1N,Potency,[1],18.6 µM (active)
same,Potency,[5],inactive
same,Potency,[9],inactive
same,Potency,[10],inactive
same,activity (max response),[2],-1.78% (inactive)
CC[C@H](O)C(C[C@H](C)N(C)C)(c1ccccc1)c1ccccc1,Potency,[1],inactive
same,activity (max response),[2],-19.9% (inactive)
O=C(Nc1ccncc1)C(=O)c1cn(Cc2ccc(Cl)cc2)c2ccccc12,Potency,[1],0.166 µM (active)
same,Potency,[11],0.059 µM (active)
same,Potency,[2],0.126 µM (active)
same,Potency,[3],0.126 µM (active)
C[C@]12COC(=O)C[C@@H]1CC[C@@H]1[C@@H]2CC[C@@]2(C)[C@H]1CC[C@]2(C)O,Potency,[1],inactive
same,activity (max response),[2],-23.6% (inactive)
same,Potency,[3],inactive
CC(C)C[C@H](CN)CC(=O)O,Potency,[1],inactive
same,Potency,[11],inactive
same,Potency,[4],inactive
same,Potency,[7],inactive
same,activity (max response),[2],8.17% (inactive)
same,Potency,[3],inactive
C[N+]1(C)[C@@H]2CC[C@H]1CC(OC(=O)C(CO)c1ccccc1)C2 (stereo not given in full),Potency,[1],inactive
same,activity (max response),[2],-4.66% (inactive)
same,Potency,[3],inactive
C[CH2][Hg][S]c1ccccc1C(=O)O,Potency,[1],inactive
same,Potency,[2],2.59 µM (active)
same,Potency,[3],1.64 µM (active)
CC(=O)c1c(O)c(C)c(O)c(Cc2c(O)c3c(c(C(=O)/C=C/c4ccccc4)c2O)OC(C)(C)C=C3)c1O,Potency,[1],25.9 µM (active)
same,activity (max response),[2],-2.92% (inactive)
same,Potency,[3],inactive
CCC(C)(C)c1ccc(O)cc1,Potency,[1],inactive
same,activity (max response),[2],0.304% (inactive)
same,Potency,[3],inactive
Nc1nc(N)nc(NC2CC2)n1,Potency,[1],inactive
same,activity (max response),[2],-6.71% (inactive)
same,Potency,[3],inactive
COc1cccc(C(=O)CCN[C@@H](C)[C@H](O)c2ccccc2)c1,Potency,[1],inactive
same,Potency,[3],25.9 µM (active)
COC1CC(=C(c2cccs2)c2cccs2)C[N+](C)(C)C1 (stereo not given),Potency,[1],16.8 µM (active)
same,Potency,[3],inactive
C/C(=C\c1csc(C)n1)[C@@H]1C[C@@H]2O[C@@H]2CCC[C@H](C)[C@H](O)[C@@H](C)C(=O)C(C)(C)[C@@H](O)CC(=O)O1,Potency,[1],0.0058 µM (active)
same,Potency,[3],0.0224 µM (active)
Clc1ccccc1N1CCNCC1,Potency,[1],inactive
same,activity (max response),[2],-1.85% (inactive)
same,Potency,[3],inactive
